Source: PubChem BioAssay (NCATS)
Values joined by “and” are separate entries in the source; they are usually repeats but may differ in a detail not shown here. Equal values may be shown once. Values without a mark were called inactive. Results filed as inconclusive are left out. Active and inactive are the calls of the source. Unless noted, the call rests on the fitted dose curve; in most records, active means well fitted curve in either direction with a large enough effect (not every such curve was filed as active); inconclusive means small, poorly fitted or top-dose-only effect, or another doubt; inactive means flat fitted curve, though single readings scatter.

Tests used:
[1] = AP1 Signaling Pathway (AID 357); conditions: ME-180 AP-1-bla reporter, EGF-induced, beta-lactamase ratio, 5 h;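 further: ME-180 reporter cells stimulated with EGF at its EC50 level; on the % scale 0 is the no-effect control and ±100 the full control effect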
In short: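 In this screen, ME-180 cells in Opti-MEM with 0.5% dialyzed FBS received EC50 EGF and compound titrations for 5 h. AP-1 reporter beta-lactamase was detected via CCF4 ratio, giving AC50 for positive and negative modulators.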

[2] = NFAT Signaling Pathway (AID 444); conditions: Jurkat NFAT-bla M1, carbachol, beta-lactamase ratio, 5 h;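 further: carbachol stimulus at about its EC50 of 1 µM final; on the % scale 0 is the no-effect control and ±100 the full control effect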
In short: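 Jurkat cells carrying an NFAT-driven β-lactamase reporter and co-transfected muscarinic M1 receptor were treated with compound plus carbachol (1 uM final, an EC50 level) for 5 h at 37 °C. CCF4 loading followed for 1 h at RT; 460/530 nm ratio gave %activity.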

[3] = Stat Signaling Pathway (AID 446); conditions: ME-180 SIE beta-lactamase reporter, IL-6 stimulated, 5 h;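 further: ME-180 cervical cancer cells given 40 pM IL-6 alongside compound; SIE-controlled beta-lactamase reporter measured as 460/530 nm FRET emission ratio; on the % scale 0 is the no-effect control and ±100 the full control effect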
In short: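 Screening format detects activators and inhibitors alike: ME-180 SIE-bla cells stimulated at 40 pM IL-6 for 5 hrs with compound, then dual-emission beta-lactamase read at 405 nm excitation.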

[4] = target: Glucocorticoid receptor (Homo sapiens) (UniProt P04150); assay: GR-GFP Redistribution (AID 450;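 active means compounds whose dose series gives a full or clear partial fitted curve of increased nuclear translocation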; further: potency means the concentration at half of the fitted maximal effect); conditions: U2OS GR-GFP nuclear translocation, laser cytometry, 2 h
Chain of Glucocorticoid receptor (Homo sapiens) (P04150 whole entry, looked up, the tested form may be a part): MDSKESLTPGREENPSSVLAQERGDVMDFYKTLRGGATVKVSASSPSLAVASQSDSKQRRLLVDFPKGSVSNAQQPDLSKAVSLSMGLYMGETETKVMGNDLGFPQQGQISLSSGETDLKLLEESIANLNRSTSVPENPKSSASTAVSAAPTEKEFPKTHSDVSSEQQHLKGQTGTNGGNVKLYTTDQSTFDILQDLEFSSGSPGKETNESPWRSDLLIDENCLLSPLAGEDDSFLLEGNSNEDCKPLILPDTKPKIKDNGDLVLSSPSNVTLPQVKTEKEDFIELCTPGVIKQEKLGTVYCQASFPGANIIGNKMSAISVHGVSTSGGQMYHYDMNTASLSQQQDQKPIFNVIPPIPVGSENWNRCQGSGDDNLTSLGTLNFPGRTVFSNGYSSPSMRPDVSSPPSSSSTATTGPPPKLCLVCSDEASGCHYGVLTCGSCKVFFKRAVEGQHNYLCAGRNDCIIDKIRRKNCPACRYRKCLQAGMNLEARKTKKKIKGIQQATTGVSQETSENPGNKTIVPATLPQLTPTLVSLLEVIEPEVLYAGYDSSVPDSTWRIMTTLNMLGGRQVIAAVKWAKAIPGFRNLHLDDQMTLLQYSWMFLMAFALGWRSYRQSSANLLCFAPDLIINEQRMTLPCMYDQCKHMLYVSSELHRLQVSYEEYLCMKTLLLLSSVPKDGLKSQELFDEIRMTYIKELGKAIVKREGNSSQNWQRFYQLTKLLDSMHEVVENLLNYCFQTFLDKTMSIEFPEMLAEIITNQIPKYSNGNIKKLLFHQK

[5] = target: Glucocorticoid receptor (Homo sapiens) (UniProt P04150); assay: GR-EFC Redistribution (AID 451; calls by dose curve; further: potency means the concentration at half of the fitted maximal effect); conditions: CHO-K1 GR-EFC translocation, beta-gal luminescence, 2 h
In short: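 CHO-K1 cells stably expressing nuclear-localized β-gal enzyme acceptor and GR fused C-terminally to the enzyme donor fragment; ligand-driven nuclear translocation restores β-gal by complementation. Compounds titrated up to 46 uM final, 2 h at 37 °C; luminescence read.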

[6] = target: Mitogen-activated protein kinase 10 (Mus musculus) (UniProt Q61831); assay: JNK3 AlphaScreen Assay (AID 530); conditions: JNK3 lysate, c-Jun phosphorylation; series mostly up to 25.6 µM;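 further: kinase came from lysate of stimulated human HepG2 cells; signal reports phosphorylation of biotinylated GST-cJun 1-79 at Ser73 with 10 µM ATP; on the % scale 0 is the no-effect control and ±100 the full control effect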
In short: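 Inhibitors reduce antibody binding to phosphorylated biotin-cJun, lowering AlphaScreen luminescence. Lysates from HepG2 cells pre-activated by IL-1beta plus TNF-alpha supplied JNK3; compounds were titrated.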

[7] = target: Cytochrome P450 1A2 (Homo sapiens) (UniProt P05177); assay: p450-cyp1a2 (AID 410; calls by dose curve; further: potency means the concentration at half of the fitted maximal effect;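 on activity change, negative = inhibition: -100% = full effect of reference inhibitor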); conditions: recombinant CYP1A2, luciferin-ME demethylation, luminescence; series mostly up to 25.6 µM
Chain of Cytochrome P450 1A2 (Homo sapiens) (P05177 whole entry, looked up): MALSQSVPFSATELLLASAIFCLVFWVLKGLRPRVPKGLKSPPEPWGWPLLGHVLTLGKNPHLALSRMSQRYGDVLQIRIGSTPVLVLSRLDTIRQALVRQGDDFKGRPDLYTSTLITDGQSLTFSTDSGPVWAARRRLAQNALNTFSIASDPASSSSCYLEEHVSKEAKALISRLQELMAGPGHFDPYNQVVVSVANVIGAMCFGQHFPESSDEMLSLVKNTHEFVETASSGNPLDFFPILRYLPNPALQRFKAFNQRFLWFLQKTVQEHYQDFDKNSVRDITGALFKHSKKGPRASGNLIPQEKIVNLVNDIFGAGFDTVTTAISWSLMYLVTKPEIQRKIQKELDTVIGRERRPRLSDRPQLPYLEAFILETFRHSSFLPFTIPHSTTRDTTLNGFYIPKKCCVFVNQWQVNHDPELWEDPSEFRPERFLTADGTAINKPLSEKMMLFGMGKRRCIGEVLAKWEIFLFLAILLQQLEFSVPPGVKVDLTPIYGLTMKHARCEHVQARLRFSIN
In short: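 20nM CYP1A2 with 100uM Luciferin-ME (at Km) in 100mM KPO4; compound preincubated 10 min, NADPH regeneration added, 60 min at room temperature. Luciferin quantified by luminescence after detection reagent; normalized to 57 uM furafylline.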

[8] = Cell Viability - BJ (AID 421; calls by dose curve;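 further: potency means the concentration at half of the fitted maximal effect; cells exposed to compound for 40 hours at 37 °C before readout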); conditions: BJ fibroblast viability, qHTS
In short: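 Cytotoxicity in human BJ foreskin fibroblasts is scored as loss of cellular ATP after a 40-hour exposure, measured by luciferase luminescence. Controls are DMSO and 100 uM tamoxifen.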

[9] = Cell Viability - Jurkat (AID 426;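 active means dose-dependent loss of cell ATP signal giving a full or clear fitted curve, ranked by lower potency value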; further: potency means the concentration at half of the fitted maximal effect); conditions: qHTS
In short: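 Jurkat (Clone E6-1) cells, 5000/well in complete medium, exposed to compounds for 40 hr at 37C; intracellular ATP measured by CellTiter-Glo luminescence after 20 min at room temperature. AC50 from Hill fits.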

[10] = Cell Viability - HepG2 (AID 433; calls by dose curve;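 further: potency means the concentration at half of the fitted maximal effect; potency for ATP loss meaning cytotoxicity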); conditions: qHTS
In short: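 Cytotoxicity read as ATP loss (CellTiter-Glo luminescence) after 40 hr compound exposure of HepG2, 1500 cells/well, 37 °C. AC50 by Hill equation; 0% set by DMSO, 100% inhibition by 100 uM tamoxifen.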

[11] = Cell Viability - N2a (AID 540; active means well fitted curve in the direction sought with a large enough effect; an effect the other way counts as inactive or inconclusive; further: potency means the concentration at half of the fitted maximal effect; nearly all actives have a fitted effect of over 45% in size); conditions: N2a mouse neuroblastoma cell viability; activity change, negative = cytotoxicity: at 92.2 µM (top of the series)
In short: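 Mouse neuroblastoma N2a cells, 1500/well, exposed to compounds 40 h at 37 °C in complete medium. Viability measured as cellular ATP by CellTiter-Glo luminescence; AC50 from Hill fits of concentration-response.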

[12] = Cell Viability - NIH 3T3 (AID 541; active means well fitted curve in the direction sought with a large enough effect; an effect the other way counts as inactive or inconclusive; further: potency means the concentration at half of the fitted maximal effect; nearly all actives have a fitted effect of over 25% in size); conditions: NIH 3T3 cell viability, qHTS; activity change, negative = cytotoxicity: at 92.2 µM (top of the series)
In short: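 Mouse NIH 3T3 fibroblasts, 1000 cells/well, rested 5 hr at 37 °C, then exposed to compound for 40 hr at 37 °C in complete medium. Viability read as intracellular ATP by CellTiter-Glo luminescence; AC50 from Hill-equation fits of concentration-response data.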

[13] = Cell Viability - HUV-EC-C (AID 542; active means well fitted curve in the direction sought with a large enough effect; an effect the other way counts as inactive or inconclusive; further: potency means the concentration at half of the fitted maximal effect; nearly all actives have a fitted effect of over 35% in size); conditions: HUV-EC-C endothelial cell viability, qHTS; series mostly up to 92.2 µM
In short: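 HUV-EC-C human vascular endothelial cells, 1000/well, exposed to compound for 40 hr at 37 °C in complete medium. Intracellular ATP was read by CellTiter-Glo luminescence. AC50 came from Hill-equation fits of concentration-response data.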

[14] = Cell Viability - H-4-II-E (AID 543; active means well fitted curve in the direction sought with a large enough effect; an effect the other way counts as inactive or inconclusive; further: potency means the concentration at half of the fitted maximal effect; nearly all actives have a fitted effect of over 35% in size); conditions: H-4-II-E rat hepatoma viability; series mostly up to 92.2 µM
In short: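 Rat hepatoma H-4-II-E cells, 1500 per well, treated 40 h at 37 °C in complete medium. Cellular ATP read by CellTiter-Glo luminescence; AC50 from Hill fits of concentration-response.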

[15] = Cell Viability - SH-SY5Y (AID 544; active means well fitted curve in the direction sought with a large enough effect; an effect the other way counts as inactive or inconclusive; further: potency means the concentration at half of the fitted maximal effect; nearly all actives have a fitted effect of over 55% in size); conditions: SH-SY5Y neuroblastoma cell viability; viability change, negative = cytotoxic: at 92.2 µM (top of the series)
In short: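 SH-SY5Y human neuroblastoma cells (1500/well) incubated 5 h, then compound-treated 40 h at 37 °C in complete medium. Viability read as intracellular ATP by CellTiter-Glo luminescence after 20 min; AC50 from Hill-equation fits of qHTS concentration-response.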

[16] = Cell Viability - Mesenchymal (AID 546; active means well fitted curve in the direction sought with a large enough effect; an effect the other way counts as inactive or inconclusive;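 further: cells exposed to compound for 40 hours before reading; 0% = DMSO only and -100% = 100 µM tamoxifen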); conditions: mesenchymal cells viability, qHTS; activity change, negative = cytotoxicity: at 91.7 µM (top of the series)
In short: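 Normal human renal glomerulus-derived kidney mesenchymal cells, 1000 per well in complete medium, were treated with compounds for 40 hr at 37 °C. Viability was read as intracellular ATP by CellTiter-Glo luminescence; AC50 values came from Hill-equation fits of qHTS concentration-response data.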

Q: Which results are given for `C[N+]1(CCCCC[N+]2(C)CCCC2)CCCC1`?
A: activity change, negative = inhibition ([1]; at 17.2 µM (top of the series)): 5.75%; activity change, negative = inhibition ([1]; at 38 µM (top of the series)): 7.2%; activity change, negative = inhibition ([2]; at 17.2 µM (top of the series)): -12.7%; activity change, negative = inhibition ([2]; at 38 µM (top of the series)): -8.15%; activity, negative = inhibition ([3]; at 17.2 µM (top of the series)): 14.2%; activity, negative = inhibition ([3]; at 38 µM (top of the series)): 0.841%; Potency [4]: > 46 µM and > 20.6 µM; Potency [5]: > 46 µM and > 20.6 µM; outcome [6]: inactive

Q: Which activity change, negative = inhibition ([1]; at 17.2 µM (top of the series)) does the source give for `CCN(CC)C(=O)N1CCN(C)CC1` here?
A: Its activity change, negative = inhibition is 1.31%.

Q: What about the Potency [7] of the same compound?
A: Its Potency is “inactive”.

Q: And the activity change, negative = inhibition ([2]; at 17.2 µM (top of the series))?
A: The activity change, negative = inhibition was -7.87%.

Q: What about the activity, negative = inhibition ([3]; at 17.2 µM (top of the series)) of the same compound?
A: The activity, negative = inhibition was 3.22%.

Q: What about the Potency [4] of the same compound?
A: Its Potency is > 20.6 µM.

Q: What about the Potency [5] of the same compound?
A: Its Potency is > 20.6 µM.

Q: What about the outcome [6] of the same compound?
A: Its outcome is “inactive”.

Q: Which activity change, negative = inhibition ([1]; at 17.2 µM (top of the series)) does the source give for `CC(C)(C(=O)c1cccnc1)c1cccnc1` here?
A: Its activity change, negative = inhibition is 1.77%.

Q: And the Potency [7]?
A: The Potency was 12.6 µM (active).

Q: What about the activity change, negative = inhibition ([2]; at 17.2 µM (top of the series)) of the same compound?
A: Its activity change, negative = inhibition is -2.38%.

Q: And the activity, negative = inhibition ([3]; at 17.2 µM (top of the series))?
A: Its activity, negative = inhibition is -5.5%.

Q: What about the Potency [4] of the same compound?
A: The Potency was > 20.6 µM.

Q: And the Potency [5]?
A: Its Potency is > 20.6 µM.

Q: What about the outcome [6] of the same compound?
A: The outcome was “inactive”.

Q: What does the source list for `CCN(CCCc1ccccc1)CCCc1ccccc1`?
A: activity change, negative = inhibition ([1]; at 17.2 µM (top of the series)): 18.6% and 13.2%; Potency [7]: 3.98 µM (active); activity change, negative = inhibition ([2]; at 17.2 µM (top of the series)): -87% (active); activity, negative = inhibition ([3]; at 17.2 µM (top of the series)): 13.6% and 2.48%; outcome [6]: inactive

Q: For `Oc1ccc(O)cc1`, which activity change, negative = inhibition ([1]; at 38 µM (top of the series)) is on record?
A: The activity change, negative = inhibition was -22.8%.

Q: And the Potency [7]?
A: The Potency was “inactive”.

Q: And the Potency [8]?
A: Its Potency is > 92 µM.

Q: What about the Potency [9] of the same compound?
A: Its Potency is 4.41 µM (active).

Q: What about the Potency [10] of the same compound?
A: Its Potency is > 92 µM.

Q: And the activity change, negative = inhibition ([2]; at 38 µM (top of the series))?
A: The activity change, negative = inhibition was -5.74%.

Q: What about the activity, negative = inhibition ([3]; at 38 µM (top of the series)) of the same compound?
A: Its activity, negative = inhibition is 3.99%.

Q: What about the Potency [4] of the same compound?
A: Its Potency is > 46 µM.

Q: What about the Potency [5] of the same compound?
A: The Potency was > 46 µM.

Q: What about the outcome [6] of the same compound?
A: The outcome was “inactive”.

Q: What about the Potency [11] of the same compound?
A: Its Potency is 20 µM (active).

Q: What about the Potency [12] of the same compound?
A: Its Potency is 20 µM (active).

Q: And the Potency [13]?
A: Its Potency is 39.8 µM (active).

Q: What about the Potency [14] of the same compound?
A: Its Potency is 79.4 µM (active).

Q: And the Potency [15]?
A: The Potency was 3.16 µM (active).

Q: What about the activity change, negative = cytotoxicity [16] of the same compound?
A: The activity change, negative = cytotoxicity was -96.1% (active).

Q: Which activity change, negative = inhibition ([1]; at 17.2 µM (top of the series)) does the source give for `C[C@H](O)C(=O)Nc1c(I)c(C(=O)NC(CO)CO)c(I)c(C(=O)NC(CO)CO)c1I` here?
A: Its activity change, negative = inhibition is 11.2%.

Q: What about the Potency [7] of the same compound?
A: The Potency was “inactive”.

Q: And the activity change, negative = inhibition ([2]; at 17.2 µM (top of the series))?
A: The activity change, negative = inhibition was 3.52%.

Q: And the activity, negative = inhibition ([3]; at 17.2 µM (top of the series))?
A: The activity, negative = inhibition was -2.21%.

Q: And the Potency [4]?
A: The Potency was > 20.6 µM.

Q: What about the Potency [5] of the same compound?
A: The Potency was > 20.6 µM.

Q: And the outcome [6]?
A: Its outcome is “inactive”.

Q: For `CCOc1ccc(Cc2nccc3cc(OCC)c(OCC)cc23)cc1OCC`, which activity change, negative = inhibition ([1]; at 17.2 µM (top of the series)) is on record?
A: The activity change, negative = inhibition was -1.91%.

Q: What about the Potency [7] of the same compound?
A: Its Potency is 10 µM (active).

Q: And the activity change, negative = inhibition ([2]; at 17.2 µM (top of the series))?
A: The activity change, negative = inhibition was -11.6%.

Q: And the activity, negative = inhibition ([3]; at 17.2 µM (top of the series))?
A: The activity, negative = inhibition was -1.62%.

Q: What about the Potency [4] of the same compound?
A: The Potency was > 20.6 µM.

Q: What about the Potency [5] of the same compound?
A: Its Potency is > 20.6 µM.

Q: And the outcome [6]?
A: The outcome was “inactive”.
